# According to the supplement of paper PMC8728848:
# The full list was thinned out, with the strongest signals kept by preference.
# Experiments:
# Assay in all cases: glycan array binding signal (z-score within array); higher = stronger binding
# Conditions in all cases: glycan notation: IUPAC condensed, linker removed
# [1] = biological target: Fuc(a1-2)Gal
# In short: (§1)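 The Consortium for Functional Glycomics database supplied 3228 glycan arrays, of which those lacking an available protein sequence were dropped. The binding signal, a within-array Z-score, was averaged across arrays of the same protein sequence and across linkers. Negative scores can be read as non-binding.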
# [2] = biological target: Fuc(a1-2)Gal(b1-4)GlcNAc(b1-3)[Fuc(a1-2)Gal(b1-4)GlcNAc(b1-6)]GalNAc
# In short: as §1
# [3] = biological target: Fuc(a1-2)Gal(b1-4)[Fuc(a1-3)]GlcNAc(b1-3)GalNAc
# In short: as §1
# [4] = biological target: Fuc(a1-2)[Gal(a1-3)]Gal(b1-3)GlcNAc(b1-2)Man(a1-3)[Fuc(a1-2)[Gal(a1-3)]Gal(b1-3)GlcNAc(b1-2)Man(a1-6)]Man(b1-4)GlcNAc(b1-4)[Fuc(a1-6)]GlcNAc
# In short: as §1
# [5] = biological target: Fuc(a1-2)[GalNAc(a1-3)]Gal(b1-3)GalNAc(a1-3)[Fuc(a1-2)]Gal(b1-4)GlcNAc
# In short: as §1
# [6] = biological target: Fuc(a1-3)[Gal(b1-4)]GlcNAc(b1-4)Gal(b1-4)[Fuc(a1-3)]GlcNAc(b1-4)Gal(b1-4)[Fuc(a1-3)]GlcNAc
# In short: as §1
# [7] = biological target: Gal(a1-4)Gal(b1-3)GlcNAc(b1-2)Man(a1-3)[Gal(a1-4)Gal(b1-3)GlcNAc(b1-2)Man(a1-6)]Man(b1-4)GlcNAc(b1-4)GlcNAc
# In short: as §1
# [8] = biological target: Gal(a1-4)Gal(b1-4)Glc
# In short: as §1
# [9] = biological target: Gal(a1-4)Gal(b1-4)GlcNAc(b1-2)Man(a1-3)[Gal(a1-4)Gal(b1-4)GlcNAc(b1-2)Man(a1-6)]Man(b1-4)GlcNAc(b1-4)GlcNAc
# In short: as §1
# [10] = biological target: Gal(b1-3)[Fuc(a1-4)]GlcNAc(b1-2)Man(a1-3)[Gal(b1-3)[Fuc(a1-4)]GlcNAc(b1-2)Man(a1-6)]Man(b1-4)GlcNAc(b1-4)[Fuc(a1-6)]GlcNAc
# In short: as §1
# [11] = biological target: Gal(b1-3)[Fuc(a1-4)]GlcNAc(b1-3)Gal(b1-4)GlcNAc
# In short: as §1
# [12] = biological target: Gal(b1-4)Gal
# In short: as §1
# [13] = biological target: Gal(b1-4)GlcNAc(b1-2)[Gal(b1-4)GlcNAc(b1-4)]Man(a1-3)[Gal(b1-4)GlcNAc(b1-2)[Gal(b1-4)GlcNAc(b1-6)]Man(a1-6)]Man(b1-4)GlcNAc(b1-4)GlcNAc
# In short: as §1
# [14] = biological target: Gal(b1-4)GlcNAc(b1-3)[Gal(b1-4)GlcNAc(b1-6)]Gal(b1-4)GlcNAc
# In short: as §1
# [15] = biological target: GalNAc(a1-3)Fuc(a1-2)Gal(b1-4)GlcNAc(b1-3)[GalNAc(a1-3)Fuc(a1-2)Gal(b1-4)GlcNAc(b1-6)]GalNAc
# In short: as §1
# [16] = biological target: GalNAc(a1-3)GalNAc
# In short: as §1
# [17] = biological target: GalNAc(b1-3)Gal
# In short: as §1
# [18] = biological target: Glc(a1-4)Glc(a1-4)Glc(a1-4)Glc
# In short: as §1
# [19] = biological target: Glc(a1-6)Glc(a1-6)Glc(a1-6)Glc
# In short: as §1
# [20] = biological target: GlcNAc(a1-4)Gal(b1-4)GlcNAc(b1-3)Gal(b1-4)Glc
# In short: as §1
# [21] = biological target: GlcNAc(a1-4)Gal(b1-4)GlcNAc(b1-3)Gal(b1-4)GlcNAc
# In short: as §1
# [22] = biological target: GlcNAc(a1-4)Gal(b1-4)GlcNAc(b1-3)Gal(b1-4)[Fuc(a1-3)]GlcNAc(b1-3)Gal(b1-4)[Fuc(a1-3)]GlcNAc
# In short: as §1
# [23] = biological target: GlcNAc(b1-2)Gal(b1-3)GalNAc
# In short: as §1
# [24] = biological target: GlcNAc(b1-2)Man(a1-3)[GlcNAc(b1-2)Man(a1-6)]Man(b1-4)GlcNAc(b1-4)GlcNAc
# In short: as §1
# [25] = biological target: GlcNAc(b1-2)[GlcNAc(b1-4)]Man(a1-3)[GlcNAc(b1-2)Man(a1-6)]Man(b1-4)GlcNAc(b1-4)GlcNAc
# In short: as §1
# [26] = biological target: GlcNAc(b1-3)Gal(b1-4)Glc
# In short: as §1
# [27] = biological target: GlcNAc(b1-3)GalNAc
# In short: as §1
# [28] = biological target: GlcNAc(b1-4)GlcNAc(b1-4)GlcNAc(b1-4)GlcNAc(b1-4)GlcNAc(b1-4)GlcNAc
# In short: as §1
# [29] = biological target: Man(a1-2)Man(a1-3)Man
# In short: as §1
# [30] = biological target: Man(a1-2)Man(a1-3)[Man(a1-6)]Man(a1-6)[Man(a1-2)Man(a1-3)]Man(b1-4)GlcNAc(b1-4)GlcNAc
# In short: as §1
binder,measurement,setting,value
"RetS (Pseudomonas aeruginosa), Q9HUV7 (protein) MVRLRIAIGLLVSFLLLLLGPMSPAVADDAGVSSVPLQTTATTPSANQNWRLLRDESAQLRIADVLQRKEQFRPLAKRSFIFPASPQAVWLQVQLPAQKVPSWLWIFAPRVQYLDYYLVQDGQLVRDQHTGESRPFQERPLPSRSYLFSLPVDGKPMTLYVRMTSNHPLMAWFDQIDEAGLVGLEKPAYAFGMLLGGMLLLLMYNLIRFAYSRSASSLWLAAVHAALAVCAAANLGLVAFWLPGLKFNQSLTADLGALGAAVSLLWFACSFFRGTAESRLNRLLQGEALLILAVGAIIAFTQQLWFSWLIYLLVILSSLSVPLIAAWHWYRGYQPARLIVAGMIVFNAGFMVFLPVLFGTKQLDPGWLVLGVFSFATLAGLVLSVSLTERQRLIQQLNLQQRTSEAAHTAELQTKAEFLAKISHEIRTPMNGVLGMTELLLGTPLSAKQRDYVQTIHSAGNELLTLINEILDISKLESGQIELDEVQFDLNALIEDCLDIFRVKAEQQRIELISFTQPQVPRVIGGDPTRLRQVVLSLLDNAFKQTEEGEILLVVALDDQGETPRLRIAVQDSGHPFDAKEREALLTAELHSGDFLSASKLGSHLGLIIARQLVRLMGGEFGIQSGSSQGTTLSLTLPLDPQQLENPTADLDGPLQGARLLVVDDNETCRKVLVQQCSGWGLNVSAVSSGKEALAQLRTKAHLREYFDVVLLDQDMPGMTGMQLAAKIKEDPNLNHDILLIMLTGISNAPSKIIARNAGIKRILAKPVAGYTLKATLADELAQRGVSGVTNYLQPAKEAQAPSLPSDFRILVAEDNSISTKVIRGMLNKLNLQPDTASNGQEALSAMKATQYDLVLMDCEMPVLDGFSATEQLRAWEAHEQRPHTPVVALTAHILSEHKERARLVGMDGHMAKPVELSQLRELIAYWVGERDRRRQGDALPS",glycan array binding signal (z-score),[1],1.84
same,glycan array binding signal (z-score),[2],0.163
same,glycan array binding signal (z-score),[3],1.16
same,glycan array binding signal (z-score),[4],2.79
same,glycan array binding signal (z-score),[5],0.731
same,glycan array binding signal (z-score),[6],-0.414
same,glycan array binding signal (z-score),[7],5.23
same,glycan array binding signal (z-score),[8],-0.16
same,glycan array binding signal (z-score),[9],3.05
same,glycan array binding signal (z-score),[10],-0.397
same,glycan array binding signal (z-score),[11],0.071
same,glycan array binding signal (z-score),[12],3.18
same,glycan array binding signal (z-score),[13],0.39
same,glycan array binding signal (z-score),[14],-1.17
same,glycan array binding signal (z-score),[15],1.02
same,glycan array binding signal (z-score),[16],-0.917
same,glycan array binding signal (z-score),[17],-0.593
same,glycan array binding signal (z-score),[18],-0.095
same,glycan array binding signal (z-score),[19],-0.394
same,glycan array binding signal (z-score),[20],0.236
same,glycan array binding signal (z-score),[21],6.62
same,glycan array binding signal (z-score),[22],4.27
same,glycan array binding signal (z-score),[23],-0.622
same,glycan array binding signal (z-score),[24],0.152
same,glycan array binding signal (z-score),[25],-0.599
same,glycan array binding signal (z-score),[26],2.75
same,glycan array binding signal (z-score),[27],-0.143
same,glycan array binding signal (z-score),[28],0.22
same,glycan array binding signal (z-score),[29],-1.17
same,glycan array binding signal (z-score),[30],0.409
